Screens as filed in PubChem.
Hits are enriched below; roughly 9.4% of the tested compounds scored in any of these assays.
NPC1 prom act: NPC1 promoter activation; 320,000 tested, 2.4% active; AID 485313; Potency, µM (doses to about 9.22 µM), for inactives: at the top dose activation, actives largely listed as activators; Huh7 NPC1 promoter luciferase reporter, 24 h; further: % of control where 0% means no effect; nearly all actives have a fitted effect of over 60% in size
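Stable NPC1-promoter luciferase Huh7 line; cpd (DMSO) 24 h, 37 °C, 5% CO2; Amplite luciferase reagent 10 min RT; luminescence readout. qHTS format.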
ELG1 genotox: induces genotoxicity in HEK293T cells with luciferase-tagged ELG1; Potency, µM (series often up to 46 µM), inactives show top-dose activity change, positive = activation, most hits filed as activators; 330,000 tested, 1.3% active; HEK293T ELG1-luciferase reporter, luminescence, 16 h; further: % of control where 0% means no effect; nearly all actives have a fitted effect of over 60% in size
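Cells (2,000/well) expressing the ELG1-luciferase fusion are dosed by pin tool and kept 16 hr at 37 °C, 5% CO2. Signal comes from ONE-Glo luciferase reagent after 30 min at room temperature.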
SMN2 splice up: SMN2 splice variant enhancement | HEK293 SMN2-luciferase splicing reporter, luminescence, 30-36 h | AID 1458 | Potency, µM (top dose mostly 46.1 µM), without a hit: top-dose activity change, positive = activation, actives largely listed as activators | 210,000 tested, 2.8% active; further: % of control where 0% means no effect; nearly all actives have a fitted effect of over 55% in size
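qHTS luciferase splicing reporter: luminescence rises when SMN2 exon 7 is included in transfected HEK293 cells. Compound exposure lasted 30-36 h at 37C, with 4.5 mM final sodium butyrate as control, followed by a ONE-Glo read.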
Rab9 promoter act: activators of Rab9 promoter; Potency, µM (series often up to 9.22 µM), without a hit: at the top dose activation, negative = inhibition, actives largely listed as activators; 320,000 tested, 2.8% active; Huh7 Rab9 promoter-luciferase reporter, luminescence, 24 h; further: % of control where 0% means no effect; nearly all actives have a fitted effect of over 60% in size
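Huh7 reporter line, Rab9 promoter upstream of luciferase. Compound exposure 24 h at 37 °C in reduced-serum medium with 10% FBS. Read-out: luminescence.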
FLuc counter: inhibits or activates purified firefly luciferase, miR-21 counter-screen; Potency, µM (top dose mostly 57.5 µM), for the others: at the top dose activity change, negative = inhibition, hits mostly inhibitors; purified FLuc, Km substrates, luminescence inhibition; 360,000 tested, 6.9% active;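 further: plate controls were vehicle for no effect and reference inhibitor for full effect; nearly all actives have a fitted effect of over 55% in size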
Target sequence (P08659 whole entry, looked up): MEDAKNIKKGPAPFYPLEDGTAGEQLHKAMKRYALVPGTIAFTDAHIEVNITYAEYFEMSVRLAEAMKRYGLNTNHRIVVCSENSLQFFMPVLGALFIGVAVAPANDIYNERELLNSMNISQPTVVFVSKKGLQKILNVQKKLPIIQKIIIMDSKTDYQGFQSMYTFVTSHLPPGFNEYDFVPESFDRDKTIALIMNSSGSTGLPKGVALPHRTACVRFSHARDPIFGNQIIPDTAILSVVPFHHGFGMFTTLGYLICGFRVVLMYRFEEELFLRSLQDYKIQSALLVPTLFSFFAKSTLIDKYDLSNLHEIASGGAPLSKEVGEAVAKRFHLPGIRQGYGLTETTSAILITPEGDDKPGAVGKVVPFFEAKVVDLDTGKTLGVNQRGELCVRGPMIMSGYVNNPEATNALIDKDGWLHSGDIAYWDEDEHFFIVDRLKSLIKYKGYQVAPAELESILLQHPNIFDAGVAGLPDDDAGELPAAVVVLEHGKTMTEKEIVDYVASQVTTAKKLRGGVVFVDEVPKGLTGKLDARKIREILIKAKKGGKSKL
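Purified P. pyralis luciferase (10nM final) with 10uM D-luciferin and 10uM ATP (Km levels) in 50mM Tris acetate pH 7.5, 10mM Mg acetate, 0.01% Tween-20, 0.05% BSA; qHTS 6-point titration, ~60 µM downward; luminescence read.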
ELG1 DNA repair: ELG1-dependent DNA repair inhibition; HEK293T ELG1-luciferase reporter, luminescence, 16 h; DNA damage induced by 5-fluorouridine; Potency, µM (highest dose often 46.1 µM), for the others: at the highest dose activity change, negative = inhibition, hits mostly inhibitors; 330,000 tested, 2.3% active; AID 504467; further: on the % scale 0 is the no-effect control and ±100 the full control effect; nearly all actives have a fitted effect of over 55% in size
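Reporter activity after DNA damage by 5-fluorouridine is monitored. Compound-treated cells incubate 16 hr at 37 °C, then ONE-Glo is added for 30 min before luminescence reading.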
* = called active by the depositor; ? = inconclusive; / = no result given; ! = repeats disagree; [ ] = another dose, or the depositor's remark. The call rests on the fitted dose curve; in most records, active means well fitted curve in the direction sought with a large enough effect; inconclusive means small, poorly fitted or top-dose-only effect, or another doubt; inactive means no such curve, though single readings can be large; an effect the other way counts as inactive or inconclusive. Potency means the concentration at half of the fitted maximal effect.

SMILES	NPC1 prom act	ELG1 genotox	SMN2 splice up	Rab9 promoter act	FLuc counter	ELG1 DNA repair
O=C(c1cc(-c2ccc3c(c2)OCO3)on1)N1CCOCC1	0.4µM*	0.58µM*	0.5µM*	0.63µM*	1.5µM*	?
Cc1ccc2nc(-c3ccc(NC(=S)NC(=O)C(C)C)cc3)sc2c1	0.4µM*	9.2µM*	/	1.8µM*	3.8µM*	?
Cc1nnc(N/N=C\c2ccc(-c3cccc(C(=O)O)c3)o2)n1N	-1%	0%	-10%	?	11µM*	-16%
CCn1cc2nc(SCC(=O)Nc3ccc(OC)c(Cl)c3)n(Cc3ccc(OC)cc3)c(=O)c2n1	/	/	5%	/	-9%	/
C/C(=N/NC(=O)c1ccc(Cn2cccn2)o1)c1cccc(NC(=O)c2ccncc2)c1	3%	-1%	/	-2%	?	?
O=C(Oc1ccc2c(c1)OCO2)c1cccs1	2%	5%	?	-5%	11µM*	13%
C[N@@+]1(Cc2ccc(Cl)c(Cl)c2)CCC[C@@H]1c1ccc[n+](Cc2ccc(Cl)c(Cl)c2)c1	/	/	-1%[9.22 µM]	/	/	/
Cc1ccc(C)c(OCc2cc(C(=O)N3CCN(c4ccccc4)CC3)no2)c1	2.8µM*	30%	/	4µM*	19µM*	?
O=C(Cn1c(=O)oc2cc(S(=O)(=O)NCc3ccccc3)ccc21)N(CCO)Cc1ccccc1	/	/	/	/	-1%	/
COc1ccc2[nH]cc(CCNC(=O)Cc3ccc(F)cc3)c2c1	-3%	-4%	/	0%	6%	6%
CCc1ccc(CNc2ccc3c(c2)ncn3C)cc1	2.2µM*	?	11µM*	2.8µM*	9.5µM*	?
Clc1nccnc1N/N=C/c1ccc(Br)cc1	2µM*	?	/	2µM*	9.5µM*	?
CCOC(=O)c1cccc(-n2c(-c3ccc(OC)cc3)nc3nc4ccccc4nc32)c1	-4%	-3%	-17%	-2%	2%	10µM*
O=C(CN1CCN(c2ccc(O)cc2)CC1)Nc1cc(S(=O)(=O)N2CCCC2)ccc1Cl	5%	-6%	-44%	-4%	-10%	23µM*
CCC(=O)Nc1cccc(C(=O)c2ccccc2)c1	0%	10%	3%	2%	-8%	0%
Cc1ccc(N=Nc2c(O)n(CN3CCOCC3)c3ccccc23)cc1	1.4µM*	3.7µM*	22µM*	0.4µM*	2.7µM*	?
CC(C)(C)C(=O)N1CCc2cc(-c3csc(N)n3)ccc21	0.35µM*	?	?	0.089µM*	0.24µM*	?
Cc1cccc(OC(=O)c2nc(SCc3ccccc3F)ncc2Cl)c1	/	/	-6%	/	5%	/
O=C(CNC(=O)c1ccccc1)OC1CCCCC1	4µM*	?	13µM*	0.89µM*	12µM*	?
CC1=Nc2ccccc2/C1=C/c1c(N)n2c(S(=O)(=O)CC(C)C)nsc2nc1=O	2%	2%	-20%	-5%	17µM*	15%
CCn1c(C(=O)N2CCC(C(=O)N3CCN(c4cccc(C)c4C)CC3)CC2)cc2sccc21	/	/	-47%	/	-13%	/
O=C(CCN1C(=O)/C(=C\c2ccccc2)SC1=S)Nc1ccc(C(=O)O)cc1	-1%	-1%	/	0%	?	9%
Cc1ccc2c(C)c(C(=O)N3CCN(Cc4ccc5c(c4)OCO5)CC3)oc2c1C	?	17%	/	?	24µM*	?
CCCC(=O)Nc1nnc(SCC(=O)NC2CC2)s1	0%	3%	/	2%	0%	16%
Cc1ccc(-c2nc3[nH]c(=O)cc(NC(=O)c4cccs4)n3n2)cc1	-17%	-1%	/	-6%	13µM*	-20%
